High-throughput results deposited in PubChem BioAssay by several laboratories.
tim23-1 inh: inhibits growth of tim23-1 mutant yeast. S. cerevisiae tim23-1 growth, BacTiter-Glo luminescence, 24 h. inhibition, % at 20 µM. 330,000 tested, 1.3% active. AID 463212;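 active = growth inhibition of the mutant yeast at or above 50%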;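 note: temperature-sensitive mutant grown at 25 °C; plate controls were DMSO-treated mutant yeast for no effect and medium wells lacking yeast for full effect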
Calb FLC: affects C. albicans growth with fluconazole | AID 1979 | 300,000 tested, 0.57% active | growth inhibition, % (test concentration not listed) | C. albicans CaCi-2 (fluconazole-resistant clinical isolate) + fluconazole, Alamar Blue growth, 48 h;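 active = growth inhibition above about 58% in most replicates, limit read from the data, passing the limit was not always enough; inconclusive = exactly half the replicates above a set limit; inactive = most replicates below a set limit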;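 note: all wells also contain fluconazole at 8 µg/ml as a sub-toxic cotreatment; 0% = median of DMSO wells and 100% = median of geldanamycin control wells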
PfHsp90 yeast 2: inhibits growth of yeast expressing Plasmodium falciparum Hsp90 | S. cerevisiae expressing PfHsp90, BacTiter-Glo ATP, 48 h; yeast lacking PDR1 and PDR3 efflux regulators | inhibition, % at 9.4 µM | 310,000 tested, 0.32% active | AID 504621;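 active = every replicate shows inhibition above about 80%, whatever the replicate mean, limit read from the data; inconclusive = mean inhibition reaches the set limit but some replicate falls short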;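 note: 0% = DMSO neutral controls and 100% = 20 µM radicicol positive controls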
tim10-1 inh: inhibits growth of tim10-1 mutant yeast; S. cerevisiae tim10-1 ts strain growth, BacTiter-Glo, 24 h; inhibition, % at 20 µM; 330,000 tested, 2.2% active;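 active = inhibition of at least 40%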;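 note: mutant grown at 25 °C; 0% = DMSO wells with yeast and 100% = wells holding no yeast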
SKKanGAS inh: SKKanGAS growth inhibition. S. pyogenes SKKanGAS, kanamycin growth, BacTiter-Glo, 6 h. inhibition, % at 7.5 µM. 300,000 tested, 1.3% active;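 active = mean replicate score, as percent of positive control median, at least 50; inconclusive = mean below 50 but one replicate at or above 50; inactive = mean and every replicate below 50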;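 note: strain carries kanamycin resistance gene driven by streptokinase promoter and grows in 40 µg/ml kanamycin; loss of luminescence reflects streptokinase promoter inhibition or plain growth inhibition; 0% = median of DMSO wells and 100% = positive control at its reference dose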
TIM10 inh: inhibits growth of TIM10 yeast strain | inhibition, % at 10 µM | AID 463195 | S. cerevisiae TIM10 strain growth, BacTiter-Glo luminescence, 24 h | 330,000 tested, 1.4% active;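 active = inhibition of 40% or more at the single tested concentration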;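 note: wild-type TIM10 isogenic control strain grown at permissive 25 °C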
tim10-1 confirm: tim10-1 yeast growth inhibition, confirmed. shares compounds with tim10-1 inh. S. cerevisiae tim10-1 ts strain growth, BacTiter-Glo, 24 h. inhibition, % at 20 µM. 7,400 tested, 56% active. AID 463213;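 active = inhibition of yeast growth at or above a set limit in either of two repeat tests at 20 µM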;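 note: tim10-1 mutant grown at permissive 25 °C to find synthetic lethal compounds; 0% = DMSO yeast wells and 100% = medium wells without yeast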
TIM10 conf: confirmation of TIM10 yeast growth inhibitors. S. cerevisiae tim10 strain growth, BacTiter-Glo luminescence, 24 h. AID 463215. shares compounds with TIM10 inh. 4,600 tested, 63% active. inhibition, % at 10 µM;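 active = inhibition of yeast growth at or above a set limit in either of two replicates at 10 µM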;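 note: this counterscreen used the strain with wild-type TIM10; 0% = yeast with DMSO and 100% = medium wells lacking yeast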
Starred values were filed as active, the others as inactive; ? = inconclusive; . = no result shown. Rows were chosen to be rich in hits. Some 4.7% of all compounds tested hit in one or more screens of this group.

SMILES | tim23-1 inh | Calb FLC | PfHsp90 yeast 2 | tim10-1 inh | SKKanGAS inh | TIM10 inh | tim10-1 confirm | TIM10 conf
O=[N+]([O-])c1cc(C(F)(F)F)ccc1Sc1nccn1Cc1ccccc1 | 11 | 5 | -9 | 22 | 2 | 17 | . | .
COc1ccc(C)c2sc(N3CCCC3)nc12 | 46 | 9 | . | 44* | -6 | 44* | 33* | 26
O=C(NCCO)c1cc(-c2cc(C(=O)NCCO)c3ccccc3n2)nc2ccccc12 | -7 | 4 | -14 | -11 | 1 | 6 | . | .
O=C(O)c1cccc(N/N=C/c2cn(-c3ccccc3)nc2-c2cccs2)c1 | 10 | 21 | -23 | 47* | 2 | 61* | 59* | 65*
O=C(N/N=C/c1ccccc1F)c1ccccc1OCc1ccccc1 | 25 | -9 | -21 | 19 | -5 | 5 | . | .
O=C(CCl)N(c1ccc(Cl)cc1)c1c[nH]c2ccccc12 | 40 | 113* | 15 | 44* | 17 | 41* | 36* | 28*
O=C(/C=C/c1ccc2ccccc2n1)c1cc(Cl)ccc1O | 45 | 3 | -9 | 54* | 3 | 54* | 37* | 36*
O=C(Nc1cccc(Cl)c1)c1ccc2c(c1)OCCO2 | 50 | -26 | 27 | 50* | -8 | 60* | 40* | 71*
N/C(=N\OC(=O)c1cccc(Br)c1)c1ccncc1 | 12 | -25 | 10 | 41* | -4 | 11 | 35* | .
FC(F)Sc1ccc(NC(=S)NCC2CCCCC2)cc1 | 48 | -62 | -1 | 71* | 25 | 69* | 60* | 60*
CCCn1c2c(c(O)c(C(=O)Nc3nccs3)c1=O)CCCC2 | 31 | 30 | -2 | 23 | 18 | 19 | . | .
Cc1cc(-c2nnc(-c3ccccc3)c(-c3ccccc3)n2)c(C)o1 | 49 | ? | -19 | 48* | -4 | 52* | 46* | 30
Cc1c(NC(=O)CSc2ccc3ccccc3n2)c(=O)n(-c2ccccc2)n1C | 7 | . | 5 | -14 | . | 0 | . | .
O=c1c(O)c(-c2cccs2)oc2ccccc12 | 15 | -5 | -57 | 42* | 76* | 65* | 35* | 71*
CCCCN(C(=O)c1ccc(S(=O)(=O)N2CCC(C)CC2)cc1)C1CCS(=O)(=O)C1 (stereo not given) | -10 | 3 | . | -19 | 0 | -1 | . | .
Cc1cccc(C)c1NC(=O)c1nc(S(=O)(=O)Cc2ccccc2)ncc1Cl | 43 | -5 | -27 | 36 | -11 | 6 | . | .
O=C(COC(=O)c1ccc([N+](=O)[O-])o1)Nc1ccc2c(c1)OCO2 | -3 | . | ? | -90 | . | -103 | . | .
CC(C)n1c(O)c(N=NC(=O)C2COc3ccccc3O2)c2ccccc21 (stereo not given) | 40 | 34 | -16 | 48* | -13 | 29 | 28 | .
N#C/C(=C\c1ccccc1)C(=O)Nc1cc(S(=O)(=O)N2CCOCC2)ccc1N1CCCC1 | 49 | 10 | 2 | 52* | 4 | 49* | 33* | 24
CC(/C=N/n1c(-c2ccccc2)n[nH]c1=S)=C\c1ccco1 | 48 | 33 | -21 | 42* | 16 | 44* | 13 | 41*
Cc1noc(C)c1C(=O)Nc1nnc(-c2ccccc2)s1 | 9 | -2 | -4 | 4 | 2 | -12 | . | .
CN(C)c1ccc(/C=N/NC(=S)NCc2ccccc2)cc1 | 26 | -17 | . | 43* | 10 | 55* | 32* | 44*
COCCNC(=O)Cn1nc(-c2ccc(C)cc2)ccc1=O | 7 | -1 | 2 | -17 | -2 | -7 | . | .
Cc1cccc(NCC(=O)N/N=C\c2ccc[nH]2)c1 | 8 | -2 | -32 | 8 | 4 | 10 | . | .
Nc1ccccc1C(=O)C[C@H](N)C(=O)O | . | . | 1 | . | . | . | . | .
SMILES | tim23-1 inh | Calb FLC | PfHsp90 yeast 2 | tim10-1 inh | SKKanGAS inh | TIM10 inh | tim10-1 confirm | TIM10 conf
COc1ccc(S(=O)(=O)/N=C2\C=C(Nc3ccc(O)cc3)C(=O)c3ccccc32)cc1 | 41 | -9 | -4 | 67* | 103* | 52* | 62* | 81*
Cc1ccc(NC(=O)C2CCN(S(=O)(=O)c3ccc4c(c3)NC(=O)C(C)S4)CC2)cc1Cl (stereo not given) | 14 | 19 | -13 | 11 | 28 | 11 | . | .
O=C(NN=Cc1ccc(Cl)cc1Cl)C1CC1 | . | . | 16 | . | . | . | . | .
O=S(=O)(NCC(c1cccs1)N1CCc2ccccc2C1)c1ccccc1 (stereo not given) | 37 | 1 | 4 | 32 | 12 | 27 | . | .
CCC1(CC)NC(=O)N(CC(=O)Nc2cccc3ccccc23)C1=O | -4 | . | 7 | -3 | . | -13 | . | .
O=c1oc(-c2cccnc2)nc2ccccc12 | 21 | -1 | -11 | 6 | -1 | 7 | . | .
CCN1CCN(c2cc(N3CCc4ccccc4C3)c(F)cc2[N+](=O)[O-])CC1 | 32 | 30 | 12 | 41* | 4 | 41* | 32* | 4
O=C(N/N=C/C(Cl)=C\c1ccccc1)c1ccco1 | 33 | 6 | 16 | -98 | -1 | -37 | . | .
CO/N=C/c1ccc(Sc2ccccc2N)c([N+](=O)[O-])c1 | 29 | -5 | -13 | 49* | -4 | 44* | 35* | 25
Cn1c(=O)c2c(nc(N3CCN(c4ccccn4)CC3)n2Cc2ccccc2Cl)n(C)c1=O | 24 | -3 | -25 | 43* | -7 | 51* | 28 | 35*
CN(C)CCCN(C(=O)c1ccc(S(=O)(=O)N2CCc3ccccc3C2)cc1)c1nc2ccc(F)cc2s1 | 30 | -2 | . | 59* | 18 | 57* | 36* | 45*
CC1CCCN(C(=O)c2ccc([N+](=O)[O-])o2)C1 (stereo not given) | 41 | -1 | 2 | 57* | -2 | 46* | 40* | 40*
C/C(=N\NC(=S)NCc1ccccc1)c1ccc2c(c1)OCCO2 | 49 | 30 | 8 | 43* | -2 | 46* | 49* | 39*
CCOC(=O)c1cccc(NC(=O)Nc2cc(OC)ccc2OC)c1 | 39 | 14 | -65 | 41* | 0 | 40* | 28 | 28
Cn1c(SCC(=O)N2CCCC2)nc2ccccc21 | -6 | -12 | -3 | -4 | -6 | -17 | . | .
CC(=O)OC(C)=O | 12 | . | -31 | 6 | . | 3 | . | .
Cc1cc(N2CCC(C)CC2)nc(SCC(=O)c2ccccc2)n1 | 34 | 2 | -3 | 53* | 9 | 41* | 34* | -37
